# GLP1R cytotox: cytotoxicity in counter-screen for GLP-1R inverse agonists. HEK293 cAMP-luciferase reporter cells, luminescence, 24 h. Potency, µM (series often up to 38.3 µM), for the others: top-dose activity change, negative = inhibition, actives largely listed as inhibitors. hit rate 0.13% among 410,000;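 also: loss of luciferase light is scored as toxicity; % is scaled to controls: 0 for no effect and ±100 for the full control effect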
#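 Compound-treated cells are incubated 24 hr at 37 deg C under 5% CO2 after a 12 hour attachment period, then luciferase detection reagent is added and luminescence is measured following 12 min at room temperature; lowered signal indicates toxicity.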
# GLP-1R agonist: agonists of human GLP-1 receptor. P43220. HEK293 GLP-1R CRE-luciferase, luminescence, 4-6 h; cells express a hypersensitive GLP-1R form. Potency, µM (doses to about 45.6 µM), inactives show at the highest dose activation, hits mostly activators. hit rate 0.007% among 380,000. AID 624172; also: % of control where 0% means no effect
# Target sequence (P43220 whole entry, looked up): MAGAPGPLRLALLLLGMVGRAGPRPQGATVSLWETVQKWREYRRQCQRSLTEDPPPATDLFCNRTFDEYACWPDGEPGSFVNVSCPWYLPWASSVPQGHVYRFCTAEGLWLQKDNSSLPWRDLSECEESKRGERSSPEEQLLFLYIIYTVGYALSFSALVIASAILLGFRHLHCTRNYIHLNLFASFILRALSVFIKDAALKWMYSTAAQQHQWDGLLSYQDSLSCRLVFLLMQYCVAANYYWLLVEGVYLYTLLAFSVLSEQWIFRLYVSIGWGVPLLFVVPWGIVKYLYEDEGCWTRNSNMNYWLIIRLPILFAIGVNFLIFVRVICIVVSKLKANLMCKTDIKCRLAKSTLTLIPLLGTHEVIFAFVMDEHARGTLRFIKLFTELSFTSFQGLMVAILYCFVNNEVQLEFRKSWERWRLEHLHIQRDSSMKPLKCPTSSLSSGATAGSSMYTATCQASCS
# GLP1R inv ag: acts as inverse agonist at human GLP-1 receptor. HEK293 GLP-1R CRE-luciferase, luminescence, 24 h; GLP-1R form is constitutively active. Potency, µM (titrated, usually from 38.3 µM), for inactives: top-dose activity change, negative = inhibition, most hits filed as inhibitors. hit rate 1.6% among 410,000. AID 624417; also: % is scaled to controls: 0 for no effect and ±100 for the full control effect; nearly all actives have a fitted effect of over 55% in size
#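 Readout was luciferase luminescence, measured 12 min after detection reagent at room temperature. Beforehand, GLP-1R reporter HEK293 cells had sat 12 h, then received compounds for 24 hr at 37 deg C.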
# BRCA1 expr act: increases BRCA1 expression. MCF7-BRCA1-FFLuc reporter, luminescence, 48 h; response scale: scaled: vehicle 0%, 10 µM genistein 100%. hit rate 1.1% among 380,000. Potency, µM (series often up to 46.1 µM), for inactives: at the highest dose activation, hits mostly activators; also: nearly all actives have a fitted effect of over 80% in size
#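 Cells: MCF7-BRCA1-FFLuc, 2000/well. Exposure: 48 h, 37 °C, 5% CO2. Read: luminescence, 15 min post-substrate. Controls: genistein 10 microM (maximal activation), DMSO (neutral).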
# Mito fusion act: blocks mitochondrial division or promotes mitochondrial fusion. hit rate 0.23% among 320,000. S. cerevisiae fusion-defective mutant growth rescue, CellTiterGlo 48 h. Potency, µM (doses to about 46.1 µM), for the others: at the highest dose growth rescue (activation), usual class: activators; also: % of control where 0% means no effect; nearly all actives have a fitted effect of over 45% in size
#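 Read-out: ATP-based luminescence (CellTiterGlo, 10 min ambient) reporting growth of fusion-defective ts yeast after 48 hours at 37C on glycerol/ethanol YPEG medium in the presence of compound.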
# Numbers without * were called inactive; ? = inconclusive; . = not tested or not shown; [ ] = another dose, or the depositor's remark. Compounds with a hit are over-represented: about 2.8% of the library has one in this group of screens. Calls follow the shape of the dose curve; as a rule, active = well fitted curve in the direction sought with a large enough effect; inconclusive = small, poorly fitted or top-dose-only effect, or another doubt; inactive = no such curve, though single readings can be large; an effect the other way counts as inactive or inconclusive. Potency is read from the fitted curve at half-maximal effect.
SMILES,GLP1R cytotox,GLP-1R agonist,GLP1R inv ag,BRCA1 expr act,Mito fusion act
COc1ccc(NC(=O)Nc2nnc(C(C)C)s2)cc1,9.6%,5.9%,67.6%,10µM*,-4.7%
CSc1ccc(NC(=O)C2(C)CCN2C(=O)c2ccccc2CCc2ccccc2)cc1 (configuration not stated),2.6%,-3.0%,10µM*,-16.9%,.
COc1ccc(C(=O)Nc2ccccc2C(=O)Nc2cccc(C)n2)cc1,-10.3%,3.0%,13.9%,57.6%,-0.8%
S=C(Nc1ccc2c(c1)OCO2)N1CCN(Cc2ccco2)CC1,2.8%,-8.2%,-5.6%,3.55µM*,2.0%
CC1CCCC(NC(=O)CSc2n[nH]c(N)n2)C1C (configuration not stated),5.5%,0.1%,1.8%,-12.8%,.
O=C(OCC(=O)N1CCN(c2ccccc2)CC1)c1ccccc1[N+](=O)[O-],-2.3%,-1.3%,?,12.6µM*,-4.9%
CCc1cccc(CC)c1NC(=S)NCCc1c(C)[nH]c2ccc(C)cc12,-14.5%,-1.3%,7.94µM*,-59.2%,14.1%
NC1=NC[C@@H](Cc2ccc(O)cc2)N1CCC12CC3CC(CC(C3)C1)C2,-12.2%,12.4%,8.91µM*,-14.6%,.
COc1ccc(N2CCN(c3oc(COc4ccccc4)nc3C#N)CC2)cc1,1.9%,3.9%,2.82µM*,9.1%,16.4%
O=C(Cc1cccs1)NCc1ccccc1F,-2.9%,-2.7%,-5.8%,71.8%,-0.9%
CC1(C)Cc2c(sc3c2c(=N)n(Cc2ccco2)c(=O)n3Cc2ccc(Cl)cc2)CO1,-14.6%,15.6%,-20.9%,-57.7%,?
CCOC(=O)C1=C(C)N=c2s/c(=C\c3ccc(C(=O)O)cc3)c(=O)n2C1c1ccc(OC)cc1OC (configuration not stated),?,-4.9%,10.6%,-35.9%,.
CCOC(=O)NC(=S)Nc1ccc(OC)cc1,-8.7%,5.9%,0.1%,38.8%,-0.4%
C=C(C)CCC1(C)NC(=O)N(c2ccccc2)N1 (configuration not stated),?,0.5%,10µM*,-2.0%,-7.9%
CC(C)n1c(/C=C/c2ccccc2)nc2ccccc21,-0.4%,18.9%,?,2.24µM*,29.6%
COc1cc(OC)cc(C(=O)NC2CCCN(Cc3ccc(Cl)cc3)C2)c1 (configuration not stated),-20.3%,8.9%,11.2µM*,-53.1%,-2.8%
O=C(Nc1ccc2c(c1)OCCO2)c1cc2sccc2n1Cc1ccc(F)cc1,-8.0%,-10.6%,5.62µM*,-13.2%,-3.3%
Cc1cccc2nc(-c3cccnc3)c(Nc3ccc(C(C)C)cc3)n12,-13.7%,.,10µM*,.,.
Cc1cc(C)cc(-c2nnc(SCC(=O)N3CCN(C(=O)c4ccco4)CC3)o2)c1,-24.6%,-8.6%,0.0%,-32.1%,3.5%
OCCCN=c1cc(-c2ccccc2)oc2ccc(Cl)cc12,?,-27.7%,?,-44.4%,15.3%
CN(C)CCCN(C(=O)COc1ccccc1)c1nc2ccc(F)cc2s1,-34.9%,-4.5%,?,24.6%,-3.7%
O=C(Nc1cccc(OC(F)(F)F)c1)C1Cc2c(-c3ccccc3Oc3ccccc3)ccnc2O1 (configuration not stated),-2.6%,4.3%,12.6µM*,-36.1%,.
CCN(CC(=O)Nc1c(F)cccc1F)C(=O)CCc1c[nH]c2ccccc12,-4.3%,15.1%,6.7%,2.7%,15.9%
CCC1Oc2ccc(C)cc2N(CC(=O)N(Cc2ccc(C)o2)C2CCCC2)C1=O (configuration not stated),-36.9%,-17.4%,4.47µM*,-35.5%,27.2%
Clc1ccccc1C1=Nn2c(nnc2-c2ccncc2)SC1,0.2%,-9.7%,1.12µM*,-0.4%,1.6%
SMILES,GLP1R cytotox,GLP-1R agonist,GLP1R inv ag,BRCA1 expr act,Mito fusion act
Cc1cc(NC(=O)c2ccccc2-c2ccccc2)ccc1Br,10.1%,0.7%,10µM*,-60.0%,1.8%
COc1cc(OC)cc(C(=O)Nc2ccc(S(=O)(=O)Nc3ncccn3)cc2)c1,-8.2%,9.8%,0.6%,-11.0%,0.5%
O=C1CCN(Cc2ccccc2)CCN1CCSc1ccccc1,-34.0%,8.9%,18.0%,8.91µM*,-0.8%
OCCN(Cc1ccccc1)CC(O)COc1ccc2c(c1)OCO2 (configuration not stated),-18.2%,11.3%,?,5.3%,-4.8%
Cc1c(-c2nc(-c3ccc4c(c3)OCO4)no2)nnn1-c1cccc(C(F)(F)F)c1,-8.9%,.,4.6%,.,.
CC1(C)CC(N=c2cc(-c3ccccc3)oc3ccc(Cl)cc23)CC(C)(C)N1,-25.4%,-3.1%,3.55µM*,-68.6%,8.5%
CC1(C)Cc2c(c(N3CCOCC3)nc3snc(Br)c23)CO1,-12.3%,4.4%,41.5%,-1.9%,-6.6%
Cc1ccc(S[C@@H](CCN2CC[C@H](C(C)(C)C)CCC2=O)c2ccccc2)cc1,3.8%,-4.3%,10µM*,-32.6%,-5.1%
O=c1c2ccccc2oc2cc(NCCCN3CCOCC3)ccc12,161.1%,?,23.8%,5.62µM*,-27.9%
OCCCNc1ccccc1,.,-2.2%,.,.,.
Cc1nnc(NC(=O)C2CCCC2)s1,-0.6%,-0.4%,21.7%,-3.7%,4.8%
CCCCOC(=O)c1ccc(NC(=O)c2csnn2)cc1,0.3%,.,6.6%,.,.
O=C(NCCc1ccccc1F)C1CCC(=O)N(Cc2ccc(Cl)cc2)C1 (configuration not stated),-0.9%,-4.1%,-20.9%,3.7%,8.1%
CCOc1ccc2oc(C(=O)Nc3ccc4c(c3)OCO4)c(C)c2c1,13.7%,16.3%,?,2.82µM*,5.9%
Cc1ccccc1C1NC(c2ccccc2C)C([N+](=O)[O-])C(C)(C)C1[N+](=O)[O-] (configuration not stated),0.4%,7.3%,?,-50.2%,-3.1%
Cc1noc(C)c1S(=O)(=O)N(CC(=O)Nc1ccc(C(F)(F)F)cc1)c1ccc(C(C)C)cc1,-8.8%,0.2%,-19.1%,-11.6%,.
Cc1ccc(NC(=O)CN2CCCCCC2)c(Br)c1,-6.0%,3.0%,?,11.2µM*,-1.7%
C=CCc1ccc(OCCOCCOc2ccc(C)cc2[N+](=O)[O-])c(OC)c1,0.4%,20.1%,?,-30.0%,-2.8%
CN(C)c1ccc(C#Cc2ccc3cc(CCCO)oc(=O)c3c2)cc1,3.3%,?,6.2%,3.16µM*,-11.8%
C[C@H](CO)N1C[C@H](C)[C@@H](CN(C)C)Oc2c(NC(=O)Cc3ccccc3)cccc2C1=O,1.8%,-4.2%,7.6%,0.0%,.
Cc1ccc(-n2cnc3scc(-c4cccs4)c3c2=O)cc1,-6.0%,0.8%,10µM*,-41.7%,?
Cc1ccc2[nH]c(SCC(=O)N3CCOCC3)nc2c1C,-2.6%,-6.0%,2.6%,8.91µM*,-2.8%
NC(N)=N/N=C(\N=Nc1ccccc1)c1ccc(Cl)cc1,?,-4.8%,10µM*,41.5%,.
CC(Sc1nnc(CN2CCCC2)n1Cc1ccccc1)C(=O)Nc1ccc(F)c(F)c1F (configuration not stated),-10.2%,6.1%,5.01µM*,-26.1%,.
O=C(CSc1nnc(-c2cccs2)n1CC1CCCO1)N1CCCC1 (configuration not stated),3.7%,-0.2%,16.9%,-1.8%,-0.2%
